# Assay results as given in PubChem BioAssay AID504333 (National Center for Advancing Translational Sciences (NCATS), 2011).
# Screen size: about 360,000 compounds; about 16,000 (4.4%) were called active. Not shown: some 9% with an inconclusive outcome. This excerpt belongs to a sample that is enriched for actives. Values without a mark were called inactive. Calls follow the shape of the dose curve; as a rule, active = well fitted inhibition curve with a large enough effect; inconclusive = small, poorly fitted or top-dose-only effect; inactive = no such curve, though single readings can be large or run the other way.
# Target: Bromodomain adjacent to zinc finger domain protein 2B (Homo sapiens) (UniProt Q9UIF8)
# Assay: qHTS Assay for Inhibitors of BAZ2B; also: nearly all actives have a fitted effect of over 60% in size
# Conditions: AlphaScreen BAZ2B-H3K14Ac peptide displacement; series mostly up to 114 µM; activity change, negative = inhibition: at the top concentration
# Method in brief: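 Inhibition is scored as reduced AlphaScreen emission. The BAZ2B/b-H3(5-23)K14Ac complex (50 nM each) in PBS pH 7.4, 0.01% Tween-20 meets compound (up to 110 uM) for 30 min at RT before bead addition.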
# % is scaled to controls: 0 for no effect and ±100 for the full control effect; potency is read from the fitted curve at half-maximal effect.
# Chain of Bromodomain adjacent to zinc finger domain protein 2B (Homo sapiens) (Q9UIF8 whole entry, looked up, the tested form may be a part): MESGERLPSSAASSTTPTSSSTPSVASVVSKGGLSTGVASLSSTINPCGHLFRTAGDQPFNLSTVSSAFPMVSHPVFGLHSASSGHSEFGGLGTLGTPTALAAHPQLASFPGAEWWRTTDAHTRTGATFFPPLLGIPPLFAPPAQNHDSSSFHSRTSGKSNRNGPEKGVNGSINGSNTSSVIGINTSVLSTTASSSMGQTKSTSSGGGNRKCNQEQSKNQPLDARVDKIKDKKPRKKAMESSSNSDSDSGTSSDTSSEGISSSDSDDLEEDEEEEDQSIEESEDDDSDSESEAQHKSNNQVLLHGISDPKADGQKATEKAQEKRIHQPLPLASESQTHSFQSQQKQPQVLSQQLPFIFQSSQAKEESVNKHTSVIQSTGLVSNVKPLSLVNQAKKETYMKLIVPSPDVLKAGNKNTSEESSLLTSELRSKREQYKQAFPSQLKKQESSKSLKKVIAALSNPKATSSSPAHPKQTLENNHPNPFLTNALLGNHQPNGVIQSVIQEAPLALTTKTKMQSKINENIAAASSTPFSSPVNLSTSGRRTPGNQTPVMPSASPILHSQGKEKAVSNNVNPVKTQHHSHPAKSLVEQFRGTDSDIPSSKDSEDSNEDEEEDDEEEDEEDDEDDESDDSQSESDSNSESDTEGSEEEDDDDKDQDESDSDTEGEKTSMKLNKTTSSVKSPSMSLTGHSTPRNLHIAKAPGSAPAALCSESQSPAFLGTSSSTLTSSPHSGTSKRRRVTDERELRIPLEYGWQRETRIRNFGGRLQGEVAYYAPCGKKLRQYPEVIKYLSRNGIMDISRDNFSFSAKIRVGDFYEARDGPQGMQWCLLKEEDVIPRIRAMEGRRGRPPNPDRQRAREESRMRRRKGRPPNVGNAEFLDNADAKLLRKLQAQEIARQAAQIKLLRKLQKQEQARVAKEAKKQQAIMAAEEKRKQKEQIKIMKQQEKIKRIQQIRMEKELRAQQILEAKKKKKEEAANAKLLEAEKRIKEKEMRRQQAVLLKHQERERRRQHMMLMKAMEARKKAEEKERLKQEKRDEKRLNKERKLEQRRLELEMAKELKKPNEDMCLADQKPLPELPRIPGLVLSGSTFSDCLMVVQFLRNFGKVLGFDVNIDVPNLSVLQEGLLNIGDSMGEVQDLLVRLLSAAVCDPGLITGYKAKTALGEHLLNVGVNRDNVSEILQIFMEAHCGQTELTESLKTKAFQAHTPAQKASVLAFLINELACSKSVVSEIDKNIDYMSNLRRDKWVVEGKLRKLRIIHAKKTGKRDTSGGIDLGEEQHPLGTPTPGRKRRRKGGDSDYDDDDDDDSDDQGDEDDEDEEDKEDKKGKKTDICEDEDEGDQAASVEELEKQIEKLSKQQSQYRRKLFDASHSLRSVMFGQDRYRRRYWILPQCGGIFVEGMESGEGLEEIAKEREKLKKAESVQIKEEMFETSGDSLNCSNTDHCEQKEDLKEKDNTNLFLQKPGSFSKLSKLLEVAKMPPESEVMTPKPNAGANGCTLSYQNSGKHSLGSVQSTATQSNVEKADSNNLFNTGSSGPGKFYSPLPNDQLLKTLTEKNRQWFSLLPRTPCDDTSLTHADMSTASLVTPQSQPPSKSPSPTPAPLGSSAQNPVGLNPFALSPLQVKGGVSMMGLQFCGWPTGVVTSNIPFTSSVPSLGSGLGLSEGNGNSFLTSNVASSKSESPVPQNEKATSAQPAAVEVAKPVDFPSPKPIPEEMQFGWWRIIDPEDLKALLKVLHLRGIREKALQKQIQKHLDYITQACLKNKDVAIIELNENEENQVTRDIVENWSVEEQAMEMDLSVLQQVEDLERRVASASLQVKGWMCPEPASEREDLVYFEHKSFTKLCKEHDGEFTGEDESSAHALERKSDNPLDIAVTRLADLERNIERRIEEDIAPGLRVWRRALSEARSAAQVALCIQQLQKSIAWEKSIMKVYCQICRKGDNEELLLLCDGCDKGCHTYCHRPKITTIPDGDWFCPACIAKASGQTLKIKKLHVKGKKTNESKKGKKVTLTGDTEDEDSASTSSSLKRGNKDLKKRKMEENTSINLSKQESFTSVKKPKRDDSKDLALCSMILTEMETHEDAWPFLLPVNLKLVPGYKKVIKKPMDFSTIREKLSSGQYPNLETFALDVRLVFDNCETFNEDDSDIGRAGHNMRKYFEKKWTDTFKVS
Structure (SMILES),"activity change, negative = inhibition [%]",Potency
Cc1ccc(C(=O)N2c3ncnn3C3(CCCCC3)[C@@H]3CCCC[C@@H]32)cc1,-14.5,
O=C(CCn1ccc([N+](=O)[O-])n1)Nc1nccs1,-7.33,
Cc1cc(NC(=O)CSc2ncc(C(=O)Nc3ccc(Cl)cc3)c(=O)n2C)no1,-6.81,
CCOC(=O)c1cc2c(=O)n3ccccc3nc2n(CCCOC)c1=NC(=O)C(C)(C)Oc1ccc(Cl)cc1,6.45,
COc1ccc(Cn2c(C(=O)O)c(CNCCc3cccs3)c3ccc(OC)cc32)cc1,-35.3,
CCOC(=O)c1cccc(NS(=O)(=O)c2cc(-c3cnc(C)o3)ccc2OC)c1,-8.57,
COc1cc(OC)cc(C(=O)Nc2c(C(=O)Nc3ccc(F)cc3)oc3ccccc23)c1,-0.325,
COc1ccc(CNC(=O)CS(=O)Cc2nc(-c3cccc(C)c3)oc2C)cc1 (centres undefined),-24.3,
CSc1nc(-c2ccccc2Cl)nc2c1Cc1c(CO)cnc(C)c1O2,-8.33,
COc1ccc(CNC(=O)c2ccc3c(O)c(S(=O)(=O)c4ccccc4)c(=O)[nH]c3c2)cc1,-23.6,
O=C(CN1C(=O)COc2ccccc21)NCCN1CCc2ccccc2C1,-19.6,
CN(C)CCOC1c2ccccc2-c2ccccc21,-16.4,
CCCCOC(=O)CSc1ncnc2sc3c(c12)CCC(C)C3 (centres undefined),18.9,
CCc1c(C)nc(N2CCN(Cc3ccccc3)CC2)[nH]c1=O,0.116,
COC(=O)C1=CN(Cc2ccc(OC)cc2)C=C(C(=O)OC)C1c1ccc(O)c(OC)c1,11.4,
O=C1CCCC(O)=C1N=Nc1ccc2ncsc2c1,,50.1 µM (active)
N#Cc1c(-c2ccccc2)c(-c2ccccc2)n[nH]c1=O,-11.4,
O=Cc1c(Nc2ccccc2Cl)nc2ccccn2c1=O,,50.1 µM (active)
O=C(NCc1ccccc1Cl)c1cccn1-c1nnc(N2CCCCC2)s1,-15,
CC1CC(C)(C)NC(=S)N1CCC(=O)N1CCN(Cc2ccccc2)CC1 (centres undefined),-0.357,
COc1cccc(NC(=O)c2ccc3nc(CCc4ccccc4)oc3c2)c1,0.792,
Cc1nc2c(-c3ccccc3)c(C)nn2c(C)c1CCC(=O)NCCc1ccccc1,3.94,
Cc1cc(C)c2oc(C(=O)Nc3ccc(S(=O)(=O)N4CCCCCC4)cc3)cc(=O)c2c1,-12,

Structure (SMILES),"activity change, negative = inhibition [%]",Potency
O=C(CCSCc1ccccc1F)N1CCN(c2ccc(Cl)cc2)CC1,1.82,
COc1ccc(Nc2ncc(F)c(N3CCOCC3)n2)cc1,-27,
CCOc1ccc2[nH]c(C(=O)N/N=C/c3cccc(OC)c3OC)cc2c1,-3.47,
CCOC(=O)c1c(-c2ccccc2)oc2ccc(OCC(N)=O)cc12,-1.3,
Cc1cc(C)cc(NS(=O)(=O)c2ccc(-c3cc(C)no3)s2)c1,6.38,
CCN(CC)c1ccc(/C=N/Nc2nc(C)cc(C)n2)c(O)c1,,25.1 µM (active)
O=C(N/N=C/c1ccco1)c1ccc(C(=O)N/N=C/c2ccco2)o1,,56.2 µM (active)
CCOc1ccc(N(Cc2ccccc2)C(=O)c2nc(S(C)(=O)=O)ncc2Cl)cc1,-21.6,
Cc1ccc(-c2cc(C(F)(F)F)c(C#N)c(SCC(=O)Nc3ccccc3)n2)cc1,-16.3,
COc1cc(NC(=O)CCn2nc(C)cc2C)cc(OC)c1OC,-14.8,
CC(=O)c1cc(-c2ccccc2)n(CCC(=O)NC2CCCCCC2)c1C,,50.1 µM (active)
C=CCOC(=O)C1=C[C@@H](c2ccccc2)C[C@@H](OCc2ccc(CO)cc2)O1,-1.46,
CC(C)c1ccc(C(=O)NCCCc2ccccc2)cc1,20,
Cc1ccc(NC(=O)c2ccc3[nH]c(C)cc(=O)c3c2)c(C)c1,0.886,
COc1cc(C(=O)N2CCN(c3ccc(Nc4ccc(C)cc4)nn3)CC2)cc(OC)c1OC,-18.6,
Cc1ccc2oc(=O)c3cnn(CC(=O)N4CCN(c5cccc(Cl)c5)CC4)c3c2c1,2.22,
COc1ccc(CNC(=O)CSc2n[nH]c(-c3ccc(F)cc3)n2)cc1,4.99,
CC1CC(=S)Nc2ccccc2N1Cc1ccccc1 (centres undefined),,39.8 µM (active)
O=C(C1CCN(Cc2ccc(Cl)cc2)CC1)N1CCN(Cc2ccc3c(c2)OCO3)CC1,,50.1 µM (active)
CCN(CC)CCOc1ccc2c(c1)C(=NNC(=O)c1ccccn1)c1cc(OCCN(CC)CC)ccc1-2,,20 µM (active)
COc1ccc(N2CCN(C3CCCCC3NS(=O)(=O)c3ccccc3)CC2)cc1 (centres undefined),,17.8 µM (active)
Fc1ccccc1Oc1ncnc2c1oc1ccccc12,6.13,
COc1cc(-n2c(C)nc3cc(C(=O)NCc4ccco4)ccc32)cc(OC)c1OC,,56.2 µM (active)

Structure (SMILES),"activity change, negative = inhibition [%]",Potency
Cc1cc(C=O)c(C)n1-c1ccc(NC2CCCCC2)c([N+](=O)[O-])c1,,10 µM (active)
COc1cccc(Cn2c(CNS(=O)(=O)c3ccc(Cl)s3)nc3cccnc32)c1,-1.14,
COc1ccc(OC)c(CNC(=O)c2c3c(nc4ccccc24)C(=O)N(C2CCCCC2)C3)c1,-9.86,
CC(C)c1ccc(Nc2ncccc2C#N)cc1,81.1,
CC[C@H](C)[C@@H](C(=O)N1CCNCC1)n1cc([C@@H](N)Cc2ccc(O)cc2)nn1,-27.4,
CC(C)=C(NC(=O)c1ccccc1)C(=O)N/N=C(\C)c1ccccc1O,-7,
O=C(Nc1ccc(F)cc1)N1CCN(c2ccc(F)cc2)CC1,2.02,
CCN(CCCNC(=O)c1cc2cc3cc(OC)ccc3nc2s1)c1ccccc1,-27.3,
COc1ccc2c(c1OC)C(=O)c1ccccc1C2=O,-5.29,
CN1C=CC=C/C1=C1\SC(=S)N(Cc2ccccc2)C1=O,,50.1 µM (active)
Cc1cc2c(cc1C)C(c1cccc(OC(C)C)c1)CC(=O)N2 (centres undefined),-1.89,
O=C(c1ccc2c(c1)N(Cc1ccc(Cl)cc1)C(=O)c1ccccc1S2(=O)=O)N1CCCCC1,-21,
Cc1c(Cl)cccc1NC(=O)C1CCCN(C(=O)c2cnn(-c3ccccc3)c2-n2cccc2)C1 (centres undefined),-19.3,
Cc1ccc(NC(=S)Nc2ncccc2C)c(C)c1,,44.7 µM (active)
O=c1[nH]n2c(-c3ccccc3)nc(O)c2c2ccccc12,-1.83,
Cc1onc(C(=O)NN)c1-c1csc(COc2ccccc2)n1,1.98,
Cc1ccc(Nc2nnc(SCC(=O)c3cc4ccccc4o3)s2)cc1C,-32.6,
O=C(CN1CCCCCC1)NCCN1C(=O)S/C(=C\c2ccccc2Cl)C1=O,-16,
COc1ccc(NC(=O)CSc2nc(NS(=O)(=O)c3ccc(C)cc3)cc(=O)[nH]2)cc1,,50.1 µM (active)
CC(=O)Nc1ccc(S(=O)(=O)Oc2ccc(/C=N/N=C3/NC(=O)C(CC(=O)O)S3)cc2)cc1 (centres undefined),,50.1 µM (active)
O=C(N/N=C/c1ccccn1)c1cccnc1,,28.2 µM (active)
CCOc1ccc(C(=O)N2CCN(CCc3ccccn3)CC2)cc1,-16.1,
COc1cccc(-n2c(=S)sc3c(=O)n(-c4ccccc4C)c(SCC(=O)O)nc32)c1,1.29,
